Experimental data reported in PMC5540273 (PLoS ONE, 2017).

Experiments:
Conditions in all cases: concentration: 1 μM, replicates: in singlicate; n = 1
[1] = tested on: MKK7
[2] = tested on: MKNK1
[3] = tested on: MKNK2
[4] = tested on: T1, MLCK
T1 construct: gene MYLK3

[5] = tested on: T2, MLK1
T2 construct: gene MAP3K9

[6] = tested on: MLK2
[7] = tested on: MLK3
[8] = tested on: MRCKA
[9] = tested on: T3, MRCKB
T3 construct: gene CDC42BPB

[10] = tested on: MST1R
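Note: KINOMEscan kinase panel screen.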

SMILES	%Inh [1]	%Inh [2]	%Inh [3]	%Inh [4]	%Inh [5]	%Inh [6]	%Inh [7]	%Inh [8]	%Inh [9]	%Inh [10]
COc1ccc(COc2cc(-n3cnc4ccccc43)sc2C(N)=O)cc1 [GSK1024304]	0%	13%	1%	0%	0%	0%	4%	0%	0%	25%
CC(C)Oc1ccc2c(-c3ccnc(Nc4ccc(N5CCN(C)CC5)cc4)n3)cnn2n1 [GW696155]	0%	37%	84%	42%	0%	0%	0%	35%	0%	0%
NCC(NC(=O)c1cc(-c2cn[nH]c2)c(-c2ccnc3[nH]ccc23)s1)c1ccccc1.O=C(O)C(F)(F)F.O=C(O)C(F)(F)F (stereo not drawn) [GSK1325775]	0%	63%	94.2%	96.3%	0%	0%	0%	80%	98.6%	5%
COc1ccc(Nc2nccc(N3CCC(NC(=O)Nc4cc(C)ccc4C)C3)n2)cc1 (stereo not drawn) [GSK1379741]	28%	0%	5%	11%	0%	0%	0%	24%	0%	55%
c1ccc(-c2cc(-c3c[nH]nc3-c3ccccn3)ccn2)cc1 [GW576604]	0%	5%	0%	9%	6%	0%	0%	4%	0%	34%
NS(=O)(=O)c1cccc(-c2ccc3ncc(N4CCOCC4)nc3c2)c1 [GSK1535721]	16%	0%	0%	2%	0%	27%	1%	0%	2%	26%
Cc1cn2c(=O)cc(N3CCOCC3)nc2n1Cc1cccc(Cl)c1Cl [GSK2334006]	29%	2%	10%	0%	0%	2%	38%	6%	8%	28%
Cl.Nc1ncnc2occ(-c3ccc(NC(=O)Nc4cc(C(F)(F)F)ccc4F)cc3)c12 [SB-707548]	22%	56%	98%	44%	40%	65%	65%	11%	0%	28%
Nc1nc(-c2ccc3c(N)n[nH]c3c2)cc(N2CCCC2)n1 [GSK2227430]	0%	4%	12%	0%	0%	6%	0%	6%	0%	1%
CN1c2ccc(NCc3ccc(F)cc3)cc2-c2c(cnn2C)S1(=O)=O	0%	0%	0%	0%	15%	22%	0%	0%	0%	0%
COc1cc(Nc2nccc(N3CCC(NC(=O)c4cccc(NC(C)=O)c4)C3)n2)cc(OC)c1OC (stereo not drawn) [GSK1379754]	32%	38%	98.6%	1%	67%	50%	53%	0%	0%	20%
COc1cc2ncn(-c3cc(OCc4sccc4Cl)c(C(N)=O)s3)c2cc1OC [GSK448459]	0%	0%	0%	10%	0%	0%	0%	4%	0%	38%
COc1ccc(CNC(=O)NC2CCN(c3ccnc(Nc4ccc(OC)cc4)n3)C2)cc1 (stereo not drawn) [GSK1379727]	14%	0%	0%	0%	0%	0%	0%	0%	4%	40%
Cn1cc(-c2ccc3c(c2)CCN3C(=O)Cc2ccccc2Cl)c2c(N)ncnc21 [GSK2608885]	0%	7%	0%	22%	32%	0%	45%	84%	92.2%	100%
Nc1nccc(-c2c(-c3ccc(F)cc3)ncn2C2CCN(CC(F)(F)F)CC2)n1 [SB-236560]	30%	34%	35%	0%	0%	0%	2%	0%	14%	17%
CCc1nc(-c2cccc(C)c2)c(-c2ccnc(NCc3ccccc3)c2)s1	0%	1%	0%	0%	0%	0%	0%	0%	0%	8%
O=c1cc(N2CCOCC2)nc2n(Cc3cccc(F)c3)ccn12 [GSK2297430]	0%	0%	10%	0%	2%	0%	28%	0%	0%	8%

SMILES	%Inh [1]	%Inh [2]	%Inh [3]	%Inh [4]	%Inh [5]	%Inh [6]	%Inh [7]	%Inh [8]	%Inh [9]	%Inh [10]
CCn1cnc2c(N)ncnc21 [GW345098]	0%	0%	0%	1%	6%	12%	4%	0%	2%	0%
CSc1ccc(-c2cc3ncnc(SCC(=O)O)c3s2)cc1	0%	0%	0%	3%	0%	24%	0%	8%	34%	36%
COc1ccc(S(=O)(=O)NC2CCN(c3cc(C)nc(Nc4cccc(C#N)c4)n3)CC2)cc1.O=C(O)C(F)(F)F [GSK1653539]	0%	0%	20%	0%	0%	0%	27%	0%	0%	48%
CCc1ccnc(/C=C/c2n[nH]c3cc(Sc4ccccc4C(=O)NC)ccc23)c1	0%	0%	0%	1%	9%	4%	20%	0%	1%	16%
Fc1ccc(-c2nn3c(OCC(F)(F)F)cccc3c2-c2ccncc2)cc1 [GW514784]	0%	0%	0%	0%	0%	0%	0%	24%	32%	13%
N#Cc1ccc(-c2cc(-c3c[nH]nc3-c3ccccn3)ccn2)cc1 [GW693028]	0%	7%	14%	0%	0%	6%	0%	0%	0%	26%
O=C1NC(=O)C(N2CCc3ccccc32)=C1c1cccc(Cl)c1 [SB-408010]	0%	18%	46%	0%	0%	0%	0%	0%	15%	5%
c1ccc(-c2n[nH]cc2-c2ccnc3ccccc23)nc1 [GW271431]	0%	6%	7%	10%	0%	0%	22%	28%	13%	32%
O=C(c1ccc(-c2cc(-c3c[nH]nc3-c3ccccn3)ccn2)cc1)N1CCOCC1 [GW812171]	24%	0%	0%	0%	0%	34%	0%	1%	12%	0%
COc1cc2c(cc1OC[C@@H](O)CO)ncc1c3ccc(C#N)cc3[nH]c21	0%	97.1%	99.4%	94.5%	3%	0%	0%	0%	0%	9%
CN1c2ccc(CNc3ccc(F)cc3)cc2-c2c(cnn2C)S1(=O)=O	0%	15%	0%	3%	0%	24%	0%	0%	0%	0%
O=C(NCCCN1CCOCC1)c1cccc(Nc2nccc(Nc3ccc(Oc4ccccc4)cc3)n2)c1 [GW663929]	0%	0%	29%	0%	0%	0%	18%	4%	0%	37%
COc1ccc(Nc2ncc(C#N)c(Nc3ccccc3C(N)=O)n2)cc1N1CCN(C)CC1.Cl [GSK1558669]	0%	30%	98.2%	99.7%	98.7%	100%	100%	44%	87%	86%
Cc1nnc(-c2ccc(C)c(-c3ccc(C(=O)Nc4ccc(NS(C)(=O)=O)cc4)cc3)c2)o1 [GW702865]	0%	0%	0%	12%	5%	0%	7%	0%	0%	13%
COc1cc2c(cc1OCCN1CCN(C)CC1)ncc1c3ccc(C#N)cc3[nH]c21	0%	99.4%	99.7%	98.8%	0%	0%	20%	10%	0%	7%
COc1ccc(Nc2nccc(N3CCC(NC(=O)Nc4cccc(C(C)=O)c4)C3)n2)cc1 (stereo not drawn) [GSK1379731]	0%	0%	4%	5%	0%	0%	0%	0%	0%	17%
